Compound activity as filed in PubChem BioAssay.
The list is not random: actives were taken first. Their share in the collection is about 6.2%.
HCMV inh: blocks human cytomegalovirus replication | HFF cells, HCMV-luciferase reporter, 72 h; active compounds read low | activity change, negative = inhibition, % at 57.5 µM | 4.5% of 410,000 active; in the data active means activity change below about -60%; inconclusive means no clear call, values can overlap the other calls; inactive means above about -39%
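HFF cells seeded 16 h at 37C, treated with compounds, infected with luciferase-reporter HCMV at MOI 1 PFU/cell; luciferase read at 72 h post infection, normalized to buffer-only and Salinomycin controls.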
Marburg entry inh: blocks Marburg virus binding to or entry into cells; Marburg virus pseudotyped entry inhibition, cell reporter; Potency, µM (series often up to 37.8 µM), for the others: at the highest dose activity change, negative = inhibition, hits mostly inhibitors; 1.8% of 300,000 active; calls by dose curve; tested in HEK293 cells; further: potency means the concentration at half of the fitted maximal effect
Lassa entry inh: inhibitors of Lassa virus binding or cell entry | Lassa virus pseudotype entry inhibition, cell reporter | Potency, µM (titrated, usually from 37.9 µM), without a hit: at the top dose activity change, negative = inhibition, actives largely listed as inhibitors | 1.2% of 300,000 active; calls by dose curve; tested in HEK293 cells; further: potency means the concentration at half of the fitted maximal effect; nearly all actives have a fitted effect of over 50% in size
FMDV antiviral: blocks foot and mouth disease virus; FMDV antiviral cell-based qHTS; Potency, µM (top dose mostly 57.9 µM), for the others: at the highest dose activity change, negative = inhibition, most hits filed as inhibitors; 1.2% of 410,000 active; AID 1159524; calls by dose curve; tested in HEK293T cells; further: read-out not given here; potency means the concentration at half of the fitted maximal effect; nearly all actives have a fitted effect of over 45% in size
An asterisk follows results filed as active; ! = not confirmed by another sample; [ ] = dose if it differs, or a comment. On the % scale 0 is the no-effect control and ±100 the full control effect.

CCc1nc2ccccc2c(C(=O)OCC(=O)Nc2ccc(NC(C)=O)cc2)c1C was read as HCMV inh inconclusive and FMDV antiviral 32µM*.
Screening CCCCc1cc(=O)oc2cc(C)cc(OC(C)C(=O)O)c12 (configuration not stated) returned HCMV inh -16, Marburg entry inh 4%, Lassa entry inh 21% and FMDV antiviral -6%.
`COc1ccccc1/C=C1\SC(=O)N(CCC(=O)N2CCCCC2CCO)C1=O` (configuration not stated) gave HCMV inh -23 and FMDV antiviral -15%.
Screening COc1ccc([C@H]2C[C@H](O)[C@@H](n3cc(-c4ccc(F)cc4)nn3)CN2Cc2cccs2)cc1 returned HCMV inh -67*, Lassa entry inh inconclusive and FMDV antiviral inconclusive.
`Nc1nc(N)c2c(ccc3nccc32)[nH]1` gave HCMV inh -96* and FMDV antiviral 20%.
Screening CCOC(=O)c1ccc(N2C(=O)c3[nH]nc(-c4ccc(C)cc4)c3C2c2ccc(O)cc2)cc1 (configuration not stated) returned HCMV inh -74*, Marburg entry inh 10µM*, Lassa entry inh inconclusive and FMDV antiviral 32µM*.
`CN(C)CCNC(=O)c1csc(Nc2cccc3ccccc23)n1` gave HCMV inh inconclusive, Marburg entry inh 10µM*, Lassa entry inh inconclusive and FMDV antiviral 6%.
Screening NS(=O)(=O)c1ccc(NCc2ccccc2OCc2ccc(F)cc2)cc1 returned HCMV inh inconclusive, Marburg entry inh inconclusive, Lassa entry inh -29% and FMDV antiviral inconclusive.
For COc1ccccc1NC(=O)C1=C(C)Nc2nc(-c3ccco3)nn2C1c1ccccc1 (configuration not stated) the results were HCMV inh -13, Marburg entry inh inconclusive, Lassa entry inh inconclusive and FMDV antiviral -19%.
Screening Cc1cc(C)n(-c2ccc(C(=O)OC(C)C(=O)Nc3ccc(C(N)=O)cc3)cc2)n1 (configuration not stated) returned HCMV inh -30, Marburg entry inh 12%[46.1 µM], Lassa entry inh 6% and FMDV antiviral 35µM*.
CN(C)c1ccc(/C=N/Nc2nc3ccccc3o2)cc1 was read as HCMV inh -16, Marburg entry inh inconclusive, Lassa entry inh 5.6µM* and FMDV antiviral inconclusive.
CC(=O)N1CC(C)Sc2ccc(S(=O)(=O)NCCc3ccccc3)cc21 (configuration not stated) was read as HCMV inh active and FMDV antiviral -4%.
CSc1ccc(Cl)c(C(=O)Nc2ccc(Cl)cn2)c1 was read as HCMV inh inconclusive, Marburg entry inh inconclusive, Lassa entry inh -11%[46.1 µM] and FMDV antiviral -2%.
Screening Cc1cccc(NC(=S)N2CCn3cccc3C2c2cccnc2)c1 (configuration not stated) returned HCMV inh -36, Marburg entry inh inconclusive, Lassa entry inh -3% and FMDV antiviral -22%.
For COc1cccc(C2c3c(-c4ccccc4O)n[nH]c3C(=O)N2CCc2ccc(OC)c(OC)c2)c1 (configuration not stated) the results were HCMV inh -26, Marburg entry inh 7.1µM*, Lassa entry inh inconclusive and FMDV antiviral -8%.
For CN1CCc2c(sc(NC(=O)CSc3ccccc3)c2-c2nc3ccccc3s2)C1 the results were HCMV inh 29, Lassa entry inh 9%[46.1 µM] and FMDV antiviral -14%.
`CNc1nc(-c2ccc([N+](=O)[O-])cc2)cs1` gave HCMV inh -74*, Marburg entry inh 2%[46.1 µM], Lassa entry inh 18% and FMDV antiviral -19%.
Screening O=C(Nc1ccc([N+](=O)[O-])cc1)c1ccccc1 returned HCMV inh 41, Marburg entry inh inconclusive, Lassa entry inh 11%[46.1 µM] and FMDV antiviral -6%.
`CSc1ccc2c(c1)C(N1CCN(C)CC1)Cc1ccccc1S2` (configuration not stated) gave HCMV inh -75*!, Marburg entry inh 6.3µM*, Lassa entry inh 18µM* and FMDV antiviral inconclusive.
`COCCOC(=O)C1=C(N)OC2=C(C(=O)CCC2)C1c1cccnc1` (configuration not stated) gave HCMV inh 8, Marburg entry inh 1%, Lassa entry inh 1% and FMDV antiviral -4%.
For Cc1ccccc1Cn1c(C)nc2ccccc21 the results were HCMV inh -87*, Marburg entry inh inconclusive, Lassa entry inh inconclusive and FMDV antiviral inconclusive.
`Cc1ccc(C)c(NC(=O)C2CC(O)CN2C(=O)OCc2ccccc2)c1` (configuration not stated) gave HCMV inh -30, Marburg entry inh 1%, Lassa entry inh 9% and FMDV antiviral -19%.
CC(=O)N1CCc2c(sc(NC(=O)CCS(=O)(=O)c3ccc(C)cc3)c2C#N)C1 was read as HCMV inh 5, Marburg entry inh -12%, Lassa entry inh inconclusive and FMDV antiviral -6%.
For Cc1nc2ccccc2c2c1CC(C(C)(Cl)Br)O2 (configuration not stated) the results were HCMV inh -92* and FMDV antiviral 8.9µM*.
Screening O=c1c2ccccc2nc(N/N=C/c2c(O)ccc3ccccc23)n1O returned HCMV inh -101*, Marburg entry inh 0.79µM*, Lassa entry inh 0.63µM* and FMDV antiviral 0%.
For COc1ccc(NC(=O)Nc2cccc(C(F)(F)F)c2)cn1 the results were HCMV inh -63*, Marburg entry inh -26%[46.1 µM], Lassa entry inh inconclusive and FMDV antiviral -5%.
Screening O=C(c1ccc(CSc2nc3ccncc3n2Cc2ccc(F)cc2)cc1)N1CCCCCC1 returned HCMV inh -22, Marburg entry inh -20%[46.1 µM], Lassa entry inh -21%[46.1 µM] and FMDV antiviral 0%.
Cc1ccc2oc(C(F)(F)C(F)F)cc(=O)c2c1 was read as HCMV inh 34, Marburg entry inh inconclusive, Lassa entry inh 14% and FMDV antiviral -21%.
Screening CN1CCN(C2Cc3cc(F)ccc3Sc3ccc(Cl)cc32)CC1 (configuration not stated) returned HCMV inh -9 and FMDV antiviral inconclusive.
Screening C/C(=N/NC(=O)CN(c1ccccc1)S(=O)(=O)c1ccccc1)c1ccccc1O returned HCMV inh -98* and FMDV antiviral 17%.
`Cc1ccc(N(C)C(=O)N2CCN(c3ccccn3)CC2)cc1` gave HCMV inh 2 and FMDV antiviral -8%.
Cc1ccc(C)c(CNC(=O)c2ccc3c(c2)nc2n3CCOC2)c1 was read as HCMV inh 10, Lassa entry inh inconclusive and FMDV antiviral -6%.
Screening Clc1c(CSc2nc3ccccc3o2)nc2sccn12 returned HCMV inh 33, Marburg entry inh inconclusive, Lassa entry inh inconclusive and FMDV antiviral -10%.
Cc1cc(/C=N/n2c(COc3ccccc3)nc3ccccc3c2=O)c(O)c([N+](=O)[O-])c1 was read as HCMV inh -63*, Marburg entry inh inconclusive, Lassa entry inh inconclusive and FMDV antiviral -29%.
For COCCCn1cc(C(=O)c2cc(Br)ccc2O)cc(C#N)c1=O the results were HCMV inh -25, Marburg entry inh 1.6µM*, Lassa entry inh inconclusive and FMDV antiviral -10%.
For CCCn1c(=S)[nH]c2cc(C(=O)N3CCCC(C(=O)OCC)C3)ccc2c1=O (configuration not stated) the results were HCMV inh 29, Marburg entry inh inconclusive, Lassa entry inh -30% and FMDV antiviral 18µM*.
